# Experimental data as given in ChEMBL document CHEMBL1961873, “Compounds: GSK PKIS; Assays: Nanosyn kinase panel” (2012).
# Tests used:
# [1] = target: Sphingosine kinase 1 (Homo sapiens) (UniProt Q9NYA1); conditions: at 1 µM;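 also: mean SPHK1 inhibition value reported from the GSK PKIS kinase panel screen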
# [2] = target: T1, Sphingosine kinase 2 (Homo sapiens) (UniProt Q9NRA0); conditions: at 0.1 µM
# T1 sequence (whole entry): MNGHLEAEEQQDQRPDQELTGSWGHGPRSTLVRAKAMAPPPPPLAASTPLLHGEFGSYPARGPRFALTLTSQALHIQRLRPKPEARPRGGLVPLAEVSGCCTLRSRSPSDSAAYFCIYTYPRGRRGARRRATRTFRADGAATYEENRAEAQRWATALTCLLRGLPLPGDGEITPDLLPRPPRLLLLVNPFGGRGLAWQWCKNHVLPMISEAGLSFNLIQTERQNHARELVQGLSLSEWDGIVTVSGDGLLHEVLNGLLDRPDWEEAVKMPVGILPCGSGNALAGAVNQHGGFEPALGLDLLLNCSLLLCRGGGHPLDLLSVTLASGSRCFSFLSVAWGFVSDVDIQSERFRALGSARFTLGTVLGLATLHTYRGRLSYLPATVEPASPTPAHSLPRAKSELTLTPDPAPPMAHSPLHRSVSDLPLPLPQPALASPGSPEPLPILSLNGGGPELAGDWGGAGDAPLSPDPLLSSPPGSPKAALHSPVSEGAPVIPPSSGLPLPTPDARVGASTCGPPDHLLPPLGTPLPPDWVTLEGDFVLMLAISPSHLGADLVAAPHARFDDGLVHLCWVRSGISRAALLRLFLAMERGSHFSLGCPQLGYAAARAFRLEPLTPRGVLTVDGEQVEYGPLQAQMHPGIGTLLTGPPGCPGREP
# [3] = target: T1, Sphingosine kinase 2 (Homo sapiens); conditions: at 1 µM
# [4] = target: Casein kinase II subunit alpha (Homo sapiens) (UniProt P68400); conditions: at 0.1 µM
# [5] = target: Casein kinase II subunit alpha (Homo sapiens) (UniProt P68400); conditions: at 1 µM
# [6] = target: T2, Inhibitor of nuclear factor kappa-B kinase subunit alpha (Homo sapiens) (UniProt O15111); conditions: at 0.1 µM
# T2 sequence (whole entry): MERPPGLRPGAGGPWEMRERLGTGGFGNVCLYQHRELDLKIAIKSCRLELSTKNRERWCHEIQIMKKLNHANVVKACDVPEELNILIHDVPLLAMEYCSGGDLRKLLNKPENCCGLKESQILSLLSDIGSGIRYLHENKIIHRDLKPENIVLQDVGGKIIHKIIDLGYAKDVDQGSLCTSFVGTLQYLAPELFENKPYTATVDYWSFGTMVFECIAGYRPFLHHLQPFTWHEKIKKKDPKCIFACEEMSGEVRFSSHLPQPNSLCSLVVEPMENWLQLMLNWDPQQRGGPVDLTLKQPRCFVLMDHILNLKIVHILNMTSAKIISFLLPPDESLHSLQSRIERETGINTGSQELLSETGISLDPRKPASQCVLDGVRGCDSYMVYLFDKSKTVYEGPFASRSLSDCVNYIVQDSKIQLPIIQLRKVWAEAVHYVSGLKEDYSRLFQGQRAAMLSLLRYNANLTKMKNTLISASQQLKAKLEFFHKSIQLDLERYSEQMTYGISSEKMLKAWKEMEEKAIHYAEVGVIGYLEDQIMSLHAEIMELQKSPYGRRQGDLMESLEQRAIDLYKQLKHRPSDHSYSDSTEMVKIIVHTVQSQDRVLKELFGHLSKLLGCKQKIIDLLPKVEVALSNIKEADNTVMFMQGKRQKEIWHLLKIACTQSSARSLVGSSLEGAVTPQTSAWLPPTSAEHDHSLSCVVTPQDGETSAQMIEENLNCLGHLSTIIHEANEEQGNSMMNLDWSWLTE
# [7] = target: T2, Inhibitor of nuclear factor kappa-B kinase subunit alpha (Homo sapiens); conditions: at 1 µM
# [8] = target: T3, Inhibitor of nuclear factor kappa-B kinase subunit beta (Homo sapiens) (UniProt O14920); conditions: at 0.1 µM
# T3 sequence (whole entry): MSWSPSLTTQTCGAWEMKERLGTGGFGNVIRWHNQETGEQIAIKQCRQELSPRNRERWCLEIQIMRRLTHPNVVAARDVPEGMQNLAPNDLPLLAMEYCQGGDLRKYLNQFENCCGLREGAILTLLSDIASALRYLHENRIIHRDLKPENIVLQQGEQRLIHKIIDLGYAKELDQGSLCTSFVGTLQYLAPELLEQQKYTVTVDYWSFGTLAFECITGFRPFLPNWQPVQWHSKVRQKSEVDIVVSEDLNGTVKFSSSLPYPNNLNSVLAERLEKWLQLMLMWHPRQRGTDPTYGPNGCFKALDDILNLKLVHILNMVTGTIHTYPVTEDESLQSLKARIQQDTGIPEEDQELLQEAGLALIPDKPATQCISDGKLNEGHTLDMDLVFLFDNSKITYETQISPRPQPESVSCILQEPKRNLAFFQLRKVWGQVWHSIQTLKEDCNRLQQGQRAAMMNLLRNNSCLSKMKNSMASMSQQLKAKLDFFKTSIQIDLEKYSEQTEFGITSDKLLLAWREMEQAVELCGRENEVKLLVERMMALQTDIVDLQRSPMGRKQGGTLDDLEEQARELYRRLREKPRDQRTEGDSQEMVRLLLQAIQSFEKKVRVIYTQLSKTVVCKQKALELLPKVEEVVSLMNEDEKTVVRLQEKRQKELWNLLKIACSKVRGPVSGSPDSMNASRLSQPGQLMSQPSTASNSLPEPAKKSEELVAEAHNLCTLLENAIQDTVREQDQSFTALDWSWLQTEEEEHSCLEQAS
# [9] = target: T3, Inhibitor of nuclear factor kappa-B kinase subunit beta (Homo sapiens); conditions: at 1 µM
# [10] = target: T4, Inhibitor of nuclear factor kappa-B kinase subunit epsilon (Homo sapiens) (UniProt Q14164); conditions: at 0.1 µM;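 also: mean inhibition of IKKε reported, from the GSK PKIS dataset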
# T4 sequence (whole entry): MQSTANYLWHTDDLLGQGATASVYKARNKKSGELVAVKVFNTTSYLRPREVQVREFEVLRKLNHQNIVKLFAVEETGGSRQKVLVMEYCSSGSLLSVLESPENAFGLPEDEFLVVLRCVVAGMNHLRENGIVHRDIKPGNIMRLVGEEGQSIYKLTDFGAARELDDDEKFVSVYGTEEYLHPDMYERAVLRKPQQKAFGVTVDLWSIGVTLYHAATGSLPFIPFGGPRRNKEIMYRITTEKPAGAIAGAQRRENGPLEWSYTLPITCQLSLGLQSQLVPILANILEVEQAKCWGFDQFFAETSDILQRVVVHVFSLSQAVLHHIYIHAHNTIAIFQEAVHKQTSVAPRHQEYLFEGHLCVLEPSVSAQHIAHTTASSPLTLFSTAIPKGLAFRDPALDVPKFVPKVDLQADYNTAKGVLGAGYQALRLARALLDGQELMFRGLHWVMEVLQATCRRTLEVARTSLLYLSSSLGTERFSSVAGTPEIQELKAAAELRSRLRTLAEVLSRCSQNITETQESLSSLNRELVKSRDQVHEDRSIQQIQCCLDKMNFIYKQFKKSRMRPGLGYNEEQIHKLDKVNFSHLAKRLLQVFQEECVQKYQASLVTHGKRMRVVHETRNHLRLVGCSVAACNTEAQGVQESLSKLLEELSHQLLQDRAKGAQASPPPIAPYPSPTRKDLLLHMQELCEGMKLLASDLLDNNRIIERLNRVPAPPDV
# Casein kinase II subunit alpha (Homo sapiens), sequence (P68400 whole entry, looked up): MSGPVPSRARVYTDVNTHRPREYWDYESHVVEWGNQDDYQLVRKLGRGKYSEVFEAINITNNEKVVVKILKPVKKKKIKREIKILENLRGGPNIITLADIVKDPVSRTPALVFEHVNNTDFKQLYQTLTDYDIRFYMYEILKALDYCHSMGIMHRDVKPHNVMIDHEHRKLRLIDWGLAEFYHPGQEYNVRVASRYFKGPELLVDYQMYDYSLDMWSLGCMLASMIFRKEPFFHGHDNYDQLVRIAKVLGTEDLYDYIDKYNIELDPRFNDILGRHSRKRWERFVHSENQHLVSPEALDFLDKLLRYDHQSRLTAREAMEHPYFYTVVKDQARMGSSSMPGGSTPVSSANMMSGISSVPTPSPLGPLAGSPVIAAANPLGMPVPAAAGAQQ
# Sphingosine kinase 1 (Homo sapiens), sequence (Q9NYA1 whole entry): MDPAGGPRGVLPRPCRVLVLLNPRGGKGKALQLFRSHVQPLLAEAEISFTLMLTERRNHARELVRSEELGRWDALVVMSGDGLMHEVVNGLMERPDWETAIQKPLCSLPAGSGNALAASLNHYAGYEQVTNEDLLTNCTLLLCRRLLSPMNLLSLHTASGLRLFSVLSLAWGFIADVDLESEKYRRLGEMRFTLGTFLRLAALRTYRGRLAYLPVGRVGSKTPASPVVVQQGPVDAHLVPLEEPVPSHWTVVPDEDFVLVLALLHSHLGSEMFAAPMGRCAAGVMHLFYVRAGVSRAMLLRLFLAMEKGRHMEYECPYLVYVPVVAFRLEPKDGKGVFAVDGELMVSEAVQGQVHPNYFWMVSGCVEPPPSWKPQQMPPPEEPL
compound,measurement,setting,value
CCn1c(-c2nonc2N)nc2c(C#CC(C)(C)O)nc(OC[C@@H](N)c3ccccc3)cc21,inhibition,[1],2.57%
same,inhibition,[2],-1.25%
same,inhibition,[3],-2.35%
same,inhibition,[4],0.95%
same,inhibition,[5],1.36%
same,inhibition,[6],4.77%
same,inhibition,[7],2.26%
same,inhibition,[8],-2.58%
same,inhibition,[9],-1.93%
same,inhibition,[10],0.47%
